Screens (PubChem)
The list is not random: actives were taken first. Their share in the collection is about 19%.
HT1080 IDH1KD tx: kills HT-1080 cells with IDH1 knockdown. HT-1080 IDH1 knockdown viability, ATP luminescence, 48 h. Potency, µM (titrated, usually from 46.1 µM), hits mostly cytotoxic. 2% of 360,000 active. AID 686971
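Assay cells: HT-1080 with IDH1 knockdown, 750 per well, RPMI/5% FBS. Exposure: 48 h at 37 °C following 2 h pre-incubation. Read: CellTiter-Glo luminescence; fitted concentration-response, curve class assigned.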
DT40 TDP1 no CPT: qHTS for Inhibitors of human tyrosyl-DNA phosphodiesterase 1 (TDP1): qHTS in cells in absence of CPT | DT40 Tdp1-/- hTDP1 cells, no CPT, ATP luminescence, 48 h | Potency, µM (doses to about 46.2 µM), hits mostly inhibitors | 15% of 420,000 active; also: nearly all actives have a fitted effect of over 55% in size
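Luminescent ATP content (CellTiter-Glo) served as the growth readout. Knockout chicken DT40 cells expressing human TDP1 were exposed to compounds without camptothecin for a minimum 48 hr at 37 °C.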
HT1080NT lethal: kills 2HG-producing HT-1080-NT fibrosarcoma cells; Potency, µM (highest dose often 46.1 µM), hits mostly cytotoxic; HT-1080-NT fibrosarcoma viability, CellTiter-Glo ATP luminescence, 48 h; 1.6% of 360,000 active;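 also: NT is the 2HG producing partner of a matched IDH1 knockdown line; nearly all actives have a fitted effect of over 55% in size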
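Luminescent CellTiter-Glo readout after 48 hours of compound exposure at 37 degrees C defined viability of HT-1080-NT cells. Activity was normalized to DMSO wells and cell-free media wells; concentration-response curves were fitted and assigned curve classes.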
IL-1B inflam inh: inflammasome signaling inhibition, IL-1 beta readout. 4.7% of 360,000 active. THP-1 LPS/ATP IL-1B secretion, AlphaLISA, 16 h; active compounds read low. activity change, % at 57.5 µM; in the data active = activity change below about -50%; inconclusive = mostly about -30% to -49%
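THP-1 cells pretreated 1 hr with compounds (up to 57.5 uM final), then stimulated with LPS (250 ng/mL final) plus ATP (1.25 mM final); secreted IL-1B measured by AlphaLISA after 16 hr, decreased signal indicating inhibition.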
DT40 TDP1 CPT: growth inhibition of DT40 Tdp1-/-;hTDP1 cells with camptothecin (screen for TDP1 inhibitors). 12% of 420,000 active. chicken DT40 Tdp1-/-;hTDP1 cells + 20 nM CPT, ATP luminescence, 48 h. AID 686979. Potency, µM (highest dose often 46.2 µM), usual class: inhibitors; also: nearly all actives have a fitted effect of over 55% in size
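Chicken DT40 Tdp1-/- cells complemented with human TDP1, 400 cells/well, exposed to compounds plus 20 nM camptothecin for at least 48 h at 37 C; viability read as ATP content by CellTiter-Glo luminescence.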
A number is an active result; i = inactive; ? = inconclusive; nt = not tested or not shown; [ ] = another dose, or the depositor's remark. Unless noted, calls follow the shape of the dose curve; as a rule, active = well fitted curve in the direction sought with a large enough effect; inconclusive = small, poorly fitted or top-dose-only effect, or another doubt; inactive = no such curve, though single readings can be large; an effect the other way counts as inactive or inconclusive.

SMILES	HT1080 IDH1KD tx	DT40 TDP1 no CPT	HT1080NT lethal	IL-1B inflam inh	DT40 TDP1 CPT
COc1cc(NC(=O)CCl)ccc(=O)c1	23µM	18µM	21µM	i	13µM
CC1CCN(C(=O)C(C)NCc2ccc(F)cc2)CC1 (stereo unspecified)	i	20.6µM	i	i	?
S=C(NCC1CCCO1)N1CCN(c2nc(-c3ccc(Cl)cc3)cs2)CC1 (stereo unspecified)	?	15µM	?	-68	16µM
CCNS(=O)(=O)c1ccc(CCC(=O)NCc2ccccc2)cc1	i	i	i	i	i
O=C(O)c1cc(Nc2cc(Cl)c3nonc3c2[N+](=O)[O-])ccc1O	i	?	i	i	?
OCCN1CCN(c2cc(-c3ccc(CO)cc3)nc3ccnn23)CC1	i	i	?	i	i
O=C(CNC(=O)c1ccc(F)cc1)OCc1cc(=O)n2ccsc2n1	nt	i	nt	nt	i
COc1ccc(CCNC(=O)CCn2c(=O)c3cccn3c3ccc(F)cc32)c(OC)c1OC	i	8.2µM	i	i	13µM
CCOCCCNC(=O)C(c1ccc(OC)cc1)N(Cc1ccc2c(c1)OCO2)C(=O)c1ccccc1O (stereo unspecified)	i	?	i	i	?
Cc1cc(NC(=O)CSc2nnc(-c3c[nH]c4ccccc34)n2-c2ccc(Cl)cc2)no1	11.2µM	i	i	i	?
Cn1c(=O)c2[nH]c(CNCc3ccccc3Cl)nc2n(C)c1=O	i	3.3µM	i	i	3.7µM
COc1ccc(-c2cccc(-c3cc(=O)oc4cc(OC)cc(OC)c34)c2)cc1	0.58µM	0.65µM	?	i	1.3µM
Cn1c(CN2CCCC2)nc2cc(NS(=O)(=O)c3ccc(Cl)cc3)ccc21	i	i	i	i	i
CSc1nccc(-c2cc(Cl)c3c(c2)CC(CNC(=O)c2ccc(C)nc2)O3)n1 (stereo unspecified)	nt	i	nt	nt	i
CCC(=O)C1CCCN(C(=O)c2ccc(OC)c(OC3CCN(C(C)=O)CC3)c2)C1 (stereo unspecified)	i	i	i	i	i
CC(C)C1=CC(=Nc2ccc(S(N)(=O)=O)cc2)C=C(C(C)C)C1=O	i	23.1µM	i	-56.9	16.4µM
COc1ccc(NC(=S)NC(=O)c2cncc(Br)c2)cc1	i	?	i	nt	i
O=C(COc1ccc(Br)cc1)N(Cc1nnc(-c2ccccc2Cl)o1)C1CC1	i	23µM	i	i	23µM
Cc1cc(-c2ccccc2)n(-c2cc(N/N=C/c3ccccc3O)ncn2)n1	1µM	3.3µM	?	i	4.6µM
O=C(Cn1cnc([N+](=O)[O-])n1)N/N=C/c1ccc(O)cc1O	18µM	12µM	?	i	?
CC(C)(C)c1ccc(OCCNC(=S)NC(=O)c2cccnc2)cc1	i	i	i	i	i
Cc1cccc(C)c1NC(=O)CNC(=O)CCCc1c[nH]c2ccccc12	i	?	i	i	?
N=c1sccn1CC(=O)Nc1cccc(Oc2ccccc2)c1	?	22µM	?	i	?
CCC(=O)N1CCC1(C)C(=O)Nc1cc(-c2ccccc2)nn1C (stereo unspecified)	i	i	?	i	i
CCN(CC)S(=O)(=O)c1ccc2[nH]c(=O)c3ccccc3c2c1	i	i	i	i	?
SMILES	HT1080 IDH1KD tx	DT40 TDP1 no CPT	HT1080NT lethal	IL-1B inflam inh	DT40 TDP1 CPT
CCOc1ccc(N(CC(=O)OC)S(=O)(=O)c2ccc3c(c2)n(C)c(=O)c(=O)n3C)cc1	i	i	i	i	i
CC(C)NC(=O)Cn1cc(S(=O)(=O)N2CCCC2)c(S(=O)(=O)N2CCCC2)c1	i	i	i	i	i
CCOC(=O)Cn1c(C(F)(F)F)nc2nc(Cl)c(Cl)nc21	i	i	i	-92.5	i
O=[N+]([O-])c1cccnc1Sc1ccc(F)cc1	i	i	i	i	i
CC1CN(C(=O)CCC(=O)NC2CCCCC2)c2ccccc2S1 (stereo unspecified)	i	?	i	?	?
O=C(O)[C@]1(S(=O)(=O)c2ccccc2)C[C@@H]2ON=C(c3cccc(Br)c3)[C@@H]2C1	i	i	i	i	?
CCOC(=O)CC(NC(=O)CCc1c(C)nc2c(c(C)nn2-c2ccc(C)c(C)c2)c1C)c1ccc(C)cc1 (stereo unspecified)	nt	?	nt	nt	i
O=C(CC1SC(N2CCCC2)=NC1=O)Nc1ccc(C(=O)Nc2ncccc2O)cc1 (stereo unspecified)	?	10µM	i	i	15µM
CCCOc1ccc(/C=C/C(=O)Nc2ccc([N+](=O)[O-])cc2)cc1	i	21µM	13µM	-87	18µM
N#Cc1cccc(N=Cc2c(O)ccc3ccccc23)c1	?	?	?	i	?
CCOc1ccc(C2CC(=O)NC(SCC(=O)OC)=C2C#N)cc1 (stereo unspecified)	i	?	i	i	?
CC(C)CCNc1nc2c(S(=O)(=O)c3ccc(Br)cc3)nnn2c2ccsc12	nt	i	nt	nt	?
O=C(c1cccc(F)c1)N1CCC2(CC1)CCN(C(c1ccccc1)c1ccccc1)CC2	nt	23.1µM	nt	nt	14.6µM
Cc1ccc(NC(=O)c2cc3ccccc3oc2=O)cc1S(=O)(=O)N(C)C	i	i	i	i	i
COc1ccccc1NC(=O)C(C)OC(=O)CCNS(=O)(=O)c1ccc(C)c(C)c1 (stereo unspecified)	i	?	i	i	?
CCCNc1c(NS(=O)(=O)c2cccc(C#N)c2)c(=O)oc2ccccc12	i	i	i	i	i
CC(=O)NC(NC(=S)Nc1ccccc1Br)C(Cl)(Cl)Cl (stereo unspecified)	i	i	i	i	i
Cc1ccc2nc3c(cc(C(=O)NCCc4ccccc4)c(=N)n3CCN3CCOCC3)c(=O)n2c1	?	25.9µM	i	i	?
CSc1ncccc1C(=O)OCC(=O)Nc1ccc(C)c(S(=O)(=O)N2CCOCC2)c1	i	13µM	i	i	?
O=C(Nc1ccc(C(F)(F)F)cc1)c1cc(S(=O)(=O)NC2CCCCCC2)ccc1F	nt	?	nt	nt	21µM
COc1ccc(-n2c(-c3ccccc3F)nc3c(cnn3-c3ccc(C)cc3)c2=O)cc1	nt	13µM	nt	nt	20.6µM
Cc1ccc2nc(NC(=O)C3CCCN(S(=O)(=O)c4cccnc4)C3)sc2c1 (stereo unspecified)	i	16µM	i	i	23µM
COc1ccccc1CCn1cnc(C)c1CC(C)C	?	6.5µM	?	i	12µM
Cc1ccccc1CS(=O)(=O)Cc1ccc(C(=O)NCCc2ccc(Cl)cc2)o1	nt	?	nt	nt	21µM
CC1CCN(c2nc3c(S(=O)(=O)c4ccc(Cl)cc4)nnn3c3ccsc23)CC1	nt	16µM	nt	nt	?
CC(C)(CO)NCc1ccc(Br)cc1	i	?	i	i	21µM
COc1ccc(OC)c(N=c2ssnc2Cl)c1	i	12µM	i	i	12µM
